Assay outcomes from PubChem BioAssay.
Hits are enriched below; roughly 4.2% of the tested compounds scored in any of these assays.
Mtb FBA inh: inhibitors of M. tuberculosis fructose-bisphosphate aldolase; AID 588726; hit rate 2.3% among 360,000; purified M. tuberculosis FBA, fluorescence read-out; P9WQA3; inhibition, % at 1 µM; in the data active means inhibition above about 27%
Target sequence (P9WQA3 whole entry, looked up): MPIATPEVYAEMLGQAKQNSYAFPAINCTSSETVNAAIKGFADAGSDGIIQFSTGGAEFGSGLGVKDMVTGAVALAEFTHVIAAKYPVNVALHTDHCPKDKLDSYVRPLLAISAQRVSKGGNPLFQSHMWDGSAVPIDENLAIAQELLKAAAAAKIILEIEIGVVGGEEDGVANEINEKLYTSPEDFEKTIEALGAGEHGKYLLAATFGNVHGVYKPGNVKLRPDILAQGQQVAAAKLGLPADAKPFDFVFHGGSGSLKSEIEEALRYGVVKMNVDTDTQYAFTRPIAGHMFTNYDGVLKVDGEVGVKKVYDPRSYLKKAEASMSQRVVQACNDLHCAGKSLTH
CCHFV vOTU inh: CCHFV vOTU protease inhibition. inhibition, % at 11.5 µM. hit rate 0.55% among 370,000. Pep-AMC fluorescence
RecA intein inh: inhibitors of M. tuberculosis RecA intein splicing. cell-free RecA intein splicing, fluorescence. inhibition, % (concentration not given with the values). hit rate 0.75% among 290,000. AID 2221; in the data active means inhibition above about 30%
GDH-TPI counter: counter-screen for M. tuberculosis FBA inhibitors: GDH-TPI coupled enzymes; GDH-TPI coupled enzyme counterscreen, NADH absorbance; inhibition, % at 4.8 µM; hit rate 1.2% among 360,000; AID 588335
Each line names hits and unclear results; the compound was inactive in the other large screens. Unless noted, no stated cut-off is given here; in the data, active means inhibition above about 30%; inactive means the rest.

CC(C(=O)c1ccccc1)[n+]1cccc(C(N)=O)c1 (centres undefined)	none
CCCOC(=O)C1=C(C)N(C)C(=O)NC1c1cc2c(cc1Br)OCO2 (centres undefined)	none
CCC(C)n1c(O)c(C=NCCc2ccccc2)c(=O)[nH]c1=S (centres undefined)	GDH-TPI counter 55.1
COc1cc(=O)[nH]c(SC(C)C(=O)Nc2cc(C)on2)n1 (centres undefined)	none
CC(C)c1ccc(/C=C2\SC(=O)N(CC(=O)NCCCn3ccnc3)C2=O)cc1	GDH-TPI counter 47.4
CCc1ccc(/C=C2/SC(N3CCOCC3)=NC2=O)cc1	GDH-TPI counter 47.1
NC(=S)N/N=C/c1ccc(-c2cccc([N+](=O)[O-])c2)o1	GDH-TPI counter 50
Cc1ccsc1/C=N/NC(=O)c1nnn(-c2nonc2N)c1C	GDH-TPI counter 31.3 (no result: RecA intein inh)
O=C(Nc1cccc2ccccc12)ON=C1CCCCC1	Mtb FBA inh 116 (no result: RecA intein inh)
Cc1ccn2c(C(=O)N/N=C/c3ccc(Cl)cc3)c(C)nc2c1	none
Cc1ccc(NC(=O)CSc2nnnn2C2CCCC2)cc1S(=O)(=O)N1CCOCC1	none (no result: RecA intein inh)
Cc1ccc(C(=O)Nc2cccc(C(=O)N3CCOCC3)c2)cc1Cl	none
O=C(Cn1cc(COc2ccc3ccc(=O)oc3c2)nn1)c1ccc(O)cc1	GDH-TPI counter 41.2 (no result: RecA intein inh)
COc1ccc(S(=O)(=O)N2CCCCCC2)cc1C(=O)N1CCN(c2ccccc2O)CC1	none (no result: RecA intein inh)
CCOC(=O)c1csc(NC(=O)C2CCCN(S(=O)(=O)c3ccccc3)C2)n1 (centres undefined)	none (no result: Mtb FBA inh, RecA intein inh, GDH-TPI counter)
CCOCCCNC(=O)c1c(N)n(-c2ccc3c(c2)OCO3)c2nc3ccccc3nc12	none
CC(/C=N/NC(=O)c1n[nH]c2c1CCC2)=C\c1ccccc1	GDH-TPI counter 31.5
O=C1N=C(N2CCN(c3ccccc3)CC2)S/C1=C/c1ccco1	GDH-TPI counter 34
Cc1ccc(-c2c(C(=O)N/N=C/c3c[nH]c4ccccc34)nnn2-c2nonc2N)cc1	GDH-TPI counter 47.0
COC(=O)C/C=N/N=C1/NC(=O)/C(=C/C(=O)O)S1	GDH-TPI counter 35.1
N#CC(/C(=N/S(=O)(=O)c1cccs1)c1ccccc1)c1nc2ccccc2[nH]1 (centres undefined)	GDH-TPI counter 43
Nc1c(S(=O)(=O)c2cccs2)c2nc3ccccc3nc2n1/N=C/c1cccc(O)c1	GDH-TPI counter 45.3
CCCOc1ccc(C(=O)N/N=C/c2ccc(-c3ccc(S(=O)(=O)Nc4ncccn4)cc3)o2)cc1	GDH-TPI counter 33
CNS(=O)(=O)c1ccc(CNC[C@H]2O[C@@H](n3ccc(N)nc3=O)[C@H](O)[C@@H]2O)cc1	none (no result: RecA intein inh)
CCCCNc1c(-c2ccc(-c3ccc(C(C)=O)cc3)c(OC)c2)nc2cnccn12	GDH-TPI counter 34 (no result: CCHFV vOTU inh)
COc1ccc2cc(C(=O)C3CCCN(C(=O)CCc4cnn(C)c4)C3)ccc2c1 (centres undefined)	Mtb FBA inh 127
O=C(Cc1cccc(NC(=O)C2CCCN(C(=O)C3CCCC3)C2)c1)Nc1cccc(C(=O)N2CCOCC2)c1 (centres undefined)	none (no result: RecA intein inh)
CCOc1cc(/C=C(/C#N)C(=O)Nc2ccc(O)cc2)cc(Br)c1O	RecA intein inh 60
CCOC(=O)/C(C#N)=C/c1c(N2CCN(C)CC2)nc2ccccn2c1=O	none
Cc1cccc(/C(N)=N/OC(=O)CCCc2ccccc2)c1	none
Cc1ccc(C(=O)Nc2cc3[nH]c(=O)oc3cc2C)cc1	none
NC(CCc1ccccc1)c1csc(Nc2nccc(C(F)(F)F)n2)n1 (centres undefined)	none (no result: RecA intein inh)
COc1cc(C)ccc1OCC(=O)OCC(=O)NCC1CCCCC1	none (no result: RecA intein inh)
CCCCCC[C@@H](CN(CCCC)S(C)(=O)=O)c1ccccc1	none (no result: Mtb FBA inh, RecA intein inh, GDH-TPI counter)
COc1ccc(/C=C(\NC(=O)c2cccs2)C(=O)Nc2ccc(C)cc2)cc1OC	GDH-TPI counter 52
COc1ccc(CNC(=O)C2Cc3c(-c4ccccc4)ccnc3O2)cc1OC (centres undefined)	none (no result: RecA intein inh)
CCN(C(=O)COC(=O)CCC(=O)c1ccc(Cl)cc1)c1c(N)n(Cc2ccccc2)c(=O)[nH]c1=O	none (no result: RecA intein inh)
CSc1ccc(/C=C(\NC(=O)c2ccco2)C(=O)N2CCCCC2)cc1	GDH-TPI counter 37
Cc1ccc(-c2cc(-c3ccco3)c(C#N)c(=O)[nH]2)cc1	Mtb FBA inh 124
COc1ccc2c(c1)-c1c(ssc1=S)C(C)(C)N2C(=O)CSC1=NCCS1	none
C=CC[C@H](CC(=O)N[C@H](CO)Cc1ccccc1)C(=O)N[C@H](COC(=O)[C@H](CC=C)CC(=O)OC(C)(C)C)Cc1c[nH]c2ccccc12	none (no result: RecA intein inh)
CC1CN(Cc2cc(=O)oc3cc(O)ccc23)CC(C)O1 (centres undefined)	Mtb FBA inh 161
COc1ccc(COc2cc(-c3cccc(OC)c3)nc3ccc(N)cc23)cc1	Mtb FBA inh 54
